The source of these data is article PMC7819943, “Rice protein-binding microarrays: a tool to detect cis-acting elements near promoter regions in rice”.

Over roughly 68,000 sequences, “fluorescence intensity (a.u.)” has its median near 9,100; the highest 2% begin near 16,000. Only a selection was taken, and the highest values are over-represented in it overall.

OsWRKY34, sequence (Q0JBA9 entry or part of it): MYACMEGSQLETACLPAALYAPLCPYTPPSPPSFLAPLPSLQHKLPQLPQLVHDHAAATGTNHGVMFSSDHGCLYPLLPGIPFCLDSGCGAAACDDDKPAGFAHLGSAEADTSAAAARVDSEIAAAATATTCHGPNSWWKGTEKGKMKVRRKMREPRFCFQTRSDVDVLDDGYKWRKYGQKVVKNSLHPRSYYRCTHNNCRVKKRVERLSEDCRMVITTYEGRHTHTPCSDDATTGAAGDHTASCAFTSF

This experiment addresses OsWRKY34 (Oryza sativa, UniProt Q0JBA9 1-250). Kind of experiment: protein-binding microarray (RPBM); PBS, 2% BSA, 51.3 ng/ul salmon testes DNA, 50 uM zinc acetate, 200 nM TF, 25 C, 1 h; high values mean tight binding. To be noted: protein: recombinant; tags: N-terminal polyhistidine and DsRed monomer fusion (pET32a); label: CyDye5-dUTP incorporated in the synthesized complementary strand; 3' TTTTT single-stranded linker to array surface; dsDNA, one strand shown. The essentials:
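Transcription factors, each fused N-terminally to a polyhistidine tag and DsRed, were expressed in E. coli BL21-CodonPlus and purified on Ni–NTA. A custom Agilent array was made double-stranded by primer extension with Cy5-dUTP and blocked with 2% BSA. It was incubated with 200 nM protein in PBS, 2% BSA, salmon testes DNA and 50 µM zinc acetate at 25 °C for 1 h, then washed. The binding signal is per-feature fluorescence intensity (arbitrary units) read on an Axon 4000B scanner.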
For the sequence “TGGAGGTGGTGGTGGGAGGAAGGGGAGGAGGAGGCGCGGCCGGAGTCACCTAGTGCAG”, the binding signal was 15100 fluorescence intensity (a.u.).

With “AGCTGGCTAAATCATATTTCCAAAGTCTCTCTCGTCTCTCCGGAGTCACCTAGTGCAG”, the binding signal is 8510 fluorescence intensity (a.u.).

Take “GCCTTCACAAAATCACAAGCGAATGATTTTACTGCCTTGCCGGAGTCACCTAGTGCAG”: the binding signal was 9190 fluorescence intensity (a.u.).

Regarding “TGAGTTTTTGTTTGTATTGTTTGACTACTCGTCTTATTCACGGAGTCACCTAGTGCAG”, the binding signal is 10400 fluorescence intensity (a.u.).

For “AAGAGTACGGGTGGGGATGCTTTGGAGTTCACTCCAACTCCGGAGTCACCTAGTGCAG”, the binding signal is 10300 fluorescence intensity (a.u.).

Take “TCCCGTACGCCTCTACTACCTCTTTTACCTGCGTGCCTTCCGGAGTCACCTAGTGCAG”: the binding signal is 11100 fluorescence intensity (a.u.).

As for “CACCCTTCTTCTCACCCATTGACGGATGCCCTGGAGGTTTCGGAGTCACCTAGTGCAG”, the binding signal was 10400 fluorescence intensity (a.u.).

“GTTATGGGTTTGATTTTTTTTCGTTTAGAAAGTTATGGGTCGGAGTCACCTAGTGCAG”: the binding signal is 9220 fluorescence intensity (a.u.).

Consider “ATTTTTTTCGGTTTGGTTGATTTTATTGAGTTACATTTACCGGAGTCACCTAGTGCAG”, for which the binding signal is 10900 fluorescence intensity (a.u.).

Take “AGTCGCAGTGGTTTTGGTTGGTTGGTTGATTACATTTTGACGGAGTCACCTAGTGCAG”: the binding signal is 20000 fluorescence intensity (a.u.).

For the sequence “AGGGTTTGGTTGATTTTCGGATTTGGTTTGGTTTTGACGACGGAGTCACCTAGTGCAG”, the binding signal was 13300 fluorescence intensity (a.u.).

As to “CGTTGATTTGGTTTGGGTTAGTTATGGGTTTGATTTTTTTCGGAGTCACCTAGTGCAG”, the binding signal was 20600 fluorescence intensity (a.u.).

Regarding “GGGTTTTTGGTTTTGGTTTTGATTTTGATTTTGATTTTGACGGAGTCACCTAGTGCAG”, the binding signal is 16400 fluorescence intensity (a.u.).

As for “GGTTTGGTTTTGTTTAGTGGGTTAGAAGCCAATGAGAGCACGGAGTCACCTAGTGCAG”, the binding signal is 10300 fluorescence intensity (a.u.).

Consider “CATCCGACCTCAACTCCTCTGTCCTCTACTACGCATCTCTCGGAGTCACCTAGTGCAG”, for which the binding signal is 14100 fluorescence intensity (a.u.).

Consider “GATCACATGGGCCACACTTTTTTTTAATTATTTTTTGTGTCGGAGTCACCTAGTGCAG”, for which the binding signal was 8040 fluorescence intensity (a.u.).

“GTGTGGGGCTTTTAACTTTTTGTCACTTTTAAATTTTAAACGGAGTCACCTAGTGCAG”: the binding signal is 21300 fluorescence intensity (a.u.).

For “ATTATGCATTTATTTTATTTGAAACTTTAATGCTTTTTTTCGGAGTCACCTAGTGCAG”, the binding signal was 8110 fluorescence intensity (a.u.).

Take “TATATTGCTCTTAATTTATTTGTGTTACTTTTTATGTGTTCGGAGTCACCTAGTGCAG”: the binding signal is 8330 fluorescence intensity (a.u.).

As for “GTTAACTTGCTTATATGGTACTAGAAGAAAAACTTAATGGCGGAGTCACCTAGTGCAG”, the binding signal was 64900 fluorescence intensity (a.u.).

“TTATAAACTTGGTCAAACTTAATAAAGTTTGACTAGAAAACGGAGTCACCTAGTGCAG”: the binding signal was 8320 fluorescence intensity (a.u.).

On to “GTAGTTTTGTGAAATTTACTTTTTTTTTTTTTTTTGATAACGGAGTCACCTAGTGCAG”, for which the binding signal was 9770 fluorescence intensity (a.u.).

For “GGGCTTATTTTTTTTTTTTAACTTTGTTATGCTCTAGAAACGGAGTCACCTAGTGCAG”, the binding signal was 20100 fluorescence intensity (a.u.).

On to “TTTTTTTCTGGGGTTGCTTAGAATGGTACTAACTATGATTCGGAGTCACCTAGTGCAG”, for which the binding signal is 8900 fluorescence intensity (a.u.).

Take “CCCTCGTCTTCTTCTCCACGCGACGCCGGTCAAAGTTTGACGGAGTCACCTAGTGCAG”: the binding signal is 10700 fluorescence intensity (a.u.).

With “AGCCATCTTAAGTTAGGAACAGTTTCTTTTTTTAGAACTACGGAGTCACCTAGTGCAG”, the binding signal was 8290 fluorescence intensity (a.u.).

For the sequence “AAACCATTTTTTTTATCTATTATCCTTTGACTGTTTAATTCGGAGTCACCTAGTGCAG”, the binding signal was 10500 fluorescence intensity (a.u.).

“AAATTTTTATATGCTGTGTATTTTCTATTTTTTTTATTTTCGGAGTCACCTAGTGCAG”: the binding signal was 11100 fluorescence intensity (a.u.).

Regarding “GTGTTTGATTTGCCTCTCTTAAGAACCACTGTGAAAACATCGGAGTCACCTAGTGCAG”, the binding signal was 9680 fluorescence intensity (a.u.).

Regarding “CTCGCCGCGTGCTCCTTTACTGCTCTCTGCTCGCGCAGGACGGAGTCACCTAGTGCAG”, the binding signal was 9230 fluorescence intensity (a.u.).

As to “CCTCGACCGTCCCCAACCGACGACCCCGTGGTCACGCTCCCGGAGTCACCTAGTGCAG”, the binding signal is 10900 fluorescence intensity (a.u.).

As to “GGTCAATTTAGGGCACACACCAAACCAGCCCTTACAACTTCGGAGTCACCTAGTGCAG”, the binding signal is 8620 fluorescence intensity (a.u.).

As to “AAAAATATATCCAAGCAAATTCACACAGTCAAGTTCACTCCGGAGTCACCTAGTGCAG”, the binding signal was 14800 fluorescence intensity (a.u.).

Turning to “GGTTGGTGTGGACCTTGCCCATTGTGAAACTTTGGTCAAACGGAGTCACCTAGTGCAG”, the binding signal is 8070 fluorescence intensity (a.u.).

In the case of “TTCGAAATGTTTAACGCCGTTGACTTTTTATCATATGTTTCGGAGTCACCTAGTGCAG”, the binding signal was 35500 fluorescence intensity (a.u.).

For the sequence “CCGTTTCATATTTAAATTGTTTTGACTTTTTTATAGTTAACGGAGTCACCTAGTGCAG”, the binding signal is 8140 fluorescence intensity (a.u.).

For “TCGAAATGTTTGACGCCGTTGACTTTTTAAGTATATGTTTCGGAGTCACCTAGTGCAG”, the binding signal is 29200 fluorescence intensity (a.u.).

“TCATGGATTATCTCTTTAATGTATAACGCCGTTGACTTTTCGGAGTCACCTAGTGCAG”: the binding signal was 14300 fluorescence intensity (a.u.).

In the case of “AGTTTCGAAATATTTGACGCCGTTGACTTTTTATCAAATGCGGAGTCACCTAGTGCAG”, the binding signal is 28300 fluorescence intensity (a.u.).

With “TTCGTTTGACTTTTGCCGTTTCAAATTTGAATTCTCGAAACGGAGTCACCTAGTGCAG”, the binding signal is 9080 fluorescence intensity (a.u.).

For “ACTTATTTTAGTTTGACTTGATTTTTCATCAAATGTTTTTCGGAGTCACCTAGTGCAG”, the binding signal was 10400 fluorescence intensity (a.u.).

As to “TTCGAAATGTTTGACGCCGTTGACTTTTTAGCATATGTTTCGGAGTCACCTAGTGCAG”, the binding signal is 13200 fluorescence intensity (a.u.).

As to “CGTATGCTCCTTAGGTGATACTATGTCCCTATTTGCTTCACGGAGTCACCTAGTGCAG”, the binding signal is 8180 fluorescence intensity (a.u.).

Turning to “TTTATTATTAGTCTAAGTTTAATACTTCTTATTAGTGTCACGGAGTCACCTAGTGCAG”, the binding signal is 8180 fluorescence intensity (a.u.).

“TGATACTTGGCAGGCGTCGTCTCCAAATACCTGACCACTTCGGAGTCACCTAGTGCAG”: the binding signal was 8290 fluorescence intensity (a.u.).

On to “AATAGATCACCACATTCAATGCAGTTCTTCCGATTAAATTCGGAGTCACCTAGTGCAG”, for which the binding signal is 9730 fluorescence intensity (a.u.).

As to “GGTTGCTCAGTTGCCGACACATTTCTGCAGACCCATTTTGCGGAGTCACCTAGTGCAG”, the binding signal is 8080 fluorescence intensity (a.u.).

For “CTGTCCTCTATCGATTGTTCTGACTTGGGTCACCATGTAACGGAGTCACCTAGTGCAG”, the binding signal is 8990 fluorescence intensity (a.u.).

For “CTCTGACTCTCTGTTCCAATTCCCACACGTTTCTCTCGCGCGGAGTCACCTAGTGCAG”, the binding signal is 14800 fluorescence intensity (a.u.).

For “TTCGTGGATGGGGTGGGCTCTTTCTCACTGTTATATTGTCCGGAGTCACCTAGTGCAG”, the binding signal was 27500 fluorescence intensity (a.u.).

On to “GCTCTTATCCCGAGCTCGTGTCACTGGTGGGGTGGGGCCCCGGAGTCACCTAGTGCAG”, for which the binding signal is 16600 fluorescence intensity (a.u.).

As to “TTAGGTGTTTTGTAGTAGTGTAATGGGGCATATTCGTGGGCGGAGTCACCTAGTGCAG”, the binding signal is 8270 fluorescence intensity (a.u.).

For “ATTGGTGGTAATCGGAGGTGGAGGTGGGCGTGATGATCTCCGGAGTCACCTAGTGCAG”, the binding signal is 11100 fluorescence intensity (a.u.).

In the case of “TTTCTCACTGTTATATTGTCTAATATCATCTTTCTCTTTTCGGAGTCACCTAGTGCAG”, the binding signal was 9880 fluorescence intensity (a.u.).

In the case of “CCGCCGAGTCACTGCTCTCGTTCTTATCCACACTGCCCGACGGAGTCACCTAGTGCAG”, the binding signal is 9120 fluorescence intensity (a.u.).

As to “ACGTGTCACCTTCTTATTCGCTGGGTTTTTTCTGGTGGGTCGGAGTCACCTAGTGCAG”, the binding signal is 8770 fluorescence intensity (a.u.).

As for “AGGTAATCATATTGTTGTTATTCGTGGATGGGGTGGGCTCCGGAGTCACCTAGTGCAG”, the binding signal is 16400 fluorescence intensity (a.u.).

Regarding “CTTGTCTCTCTTTCTCTTTCTCTCTCTCTCACCTGTTATTCGGAGTCACCTAGTGCAG”, the binding signal was 9740 fluorescence intensity (a.u.).

As to “CCCACGTATTCCCCACCTTATCTCACTGTCTCGTGGGCCCCGGAGTCACCTAGTGCAG”, the binding signal is 10500 fluorescence intensity (a.u.).

In the case of “ATGGGGTGTTTTTTTTTTCGCTATATTCTCTTAGAACTGTCGGAGTCACCTAGTGCAG”, the binding signal was 18000 fluorescence intensity (a.u.).

Turning to “AAGTGTTTTCGTTTTTTTTTCATTCGCTATTATTTTCTTTCGGAGTCACCTAGTGCAG”, the binding signal is 9660 fluorescence intensity (a.u.).
